This is an account of results in PubChem BioAssay (NCATS).

Records with an inconclusive call do not appear. More than one record can exist for a structure, and the calls need not agree. Calls of active or inactive are those of the source. Unless noted, calls come from the whole dose curve; as a rule, active = well fitted curve in the direction sought with a large enough effect; inconclusive = small, poorly fitted or top-dose-only effect, or another doubt; inactive = no such curve, though single readings can be large; an effect the other way counts as inactive or inconclusive. Starred links: 1 amine or outer side, 2 acyl side, 3 side chain; linkers in the order of their positions; H or OH if unused. Positions of bridges follow the written chain, without caps; N, C: chain ends. Non-standard residues stand in square brackets, D forms with d. Residues, ends and D or L forms follow the SMILES beside them. *: point of attachment. X4 = NC1=N[C@@H](O)C[C@H]([C@H](N[*:1])C(=O)[*:2])N1; ΔAla(3-NHCONH2) = NC(=O)NC=C(N)C(=O)O; β3hOrn = NCCC[C@H](N)CC(=O)*; Dap = NC[C@H](N)C(=O)O

In assay [1] the target is Lysosomal acid glucosylceramidase (Homo sapiens) (UniProt P04062). The experiment in a line: Glucocerebrosidase-p2 (AID 348; in the data active = potency below about 10 µM; note: potency is the fitted concentration of half-maximal effect). As to conditions: purified GBA, blue fluorogenic substrate, 40 min. Put shortly:
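Normal human glucocerebrosidase (0.2 nM) with blue fluorogenic substrate (80 uM final) in citrate/phosphate pH 5.9 with 10mM sodium taurocholate, 0.01% tween-20; 40 min RT, NaOH/glycine stop; fluorescence Ex 365/Em 440; AC50 from a titration from 0.6 nM upwards.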

Assay [2] can be described thus: AP1 Signaling Pathway (AID 357; active = well fitted curve in either direction with a large enough effect, not every such curve was filed as active;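 note: ME-180 reporter cells stimulated with EGF at its EC50 level; % is set by controls: 0 for no effect and ±100 for the full control effect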). As to conditions: ME-180 AP-1-bla reporter, EGF-induced, beta-lactamase ratio, 5 h; at 7.69 µM (top of the series) unless noted. The method in brief:
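First, ME-180 AP-1-bla cells were cultured overnight at 37 °C in low-serum Opti-MEM. Next, titrated compounds with EC50 EGF were incubated 5 hours. Finally, CCF4 was added for 2.5 hours and the 460/530 nm ratio recorded.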

Assay [3] addresses Cytochrome P450 1A2 (Homo sapiens) (UniProt P05177). The experiment in a line: p450-cyp1a2 (AID 410; calls by dose curve; note: potency is the fitted concentration of half-maximal effect;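 for activity change, negative = inhibition: -100% = full effect of reference inhibitor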). The method in brief: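 O-Demethylation of luciferin 6' methyl ether by human CYP1A2 is monitored as luciferase luminescence. Substrate sits at Km (100uM); enzyme is 20nM. Values are scaled to 57 uM furafylline as maximal inhibition.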
Assay [4] can be described thus: NFAT Signaling Pathway (AID 444; active = well fitted curve in either direction with a large enough effect, not every such curve was filed as active;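 note: carbachol stimulus at about its EC50 of 1 µM final; % is set by controls: 0 for no effect and ±100 for the full control effect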). As to conditions: Jurkat NFAT-bla M1, carbachol, beta-lactamase ratio, 5 h; at 7.69 µM (top of the series) unless noted. The method in brief: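 Jurkat cells with NFAT-driven β-lactamase reporter and co-expressed M1 receptor, stimulated with carbachol (final 1 uM, ~EC50), compound titration, 5 h at 37 °C. CCF4 loaded 1 h at RT; 460/530 nm ratio gave %activity and AC50.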

The nature of assay [5]: Stat Signaling Pathway (AID 446; active = well fitted curve in either direction with a large enough effect, not every such curve was filed as active;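 note: ME-180 cervical cancer cells given 40 pM IL-6 alongside compound; SIE-controlled beta-lactamase reporter measured as 460/530 nm FRET emission ratio; % is set by controls: 0 for no effect and ±100 for the full control effect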). As to conditions: ME-180 (cervical carcinoma) SIE beta-lactamase reporter, IL-6 stimulated, 5 h; at 7.69 µM (top of the series) unless noted. Put shortly:
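Normalization used AC90 stimulation (300 pM IL-6) and AC90 inhibition (125 nM pan-JAK inhibitor at 40 pM IL-6). The underlying signal is SIE-driven beta-lactamase in ME-180 cells after 5 h IL-6 exposure with compound.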

Assay [6] has as its target Glucocorticoid receptor (Homo sapiens) (UniProt P04150). The experiment in a line: GR-GFP Redistribution (AID 450;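 active = compounds whose dose series gives a full or clear partial fitted curve of increased nuclear translocation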; note: potency is the fitted concentration of half-maximal effect). As to conditions: U2OS GR-GFP nuclear translocation, laser cytometry, 2 h.
Assay [7] has the same target. Kind of assay: GR-EFC Redistribution (AID 451; calls by dose curve; note: potency is the fitted concentration of half-maximal effect). As to conditions: CHO-K1 GR-EFC translocation, beta-gal luminescence, 2 h. Put shortly: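 CHO-K1 cells expressing nuclear EA and GR-ED fragments of b-gal; compounds titrated up to 46 uM final, 2 h at 37 C. GR nuclear translocation read as complemented b-gal luminescence after 1 h RT detection.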
Assay [8] has as its target Mitogen-activated protein kinase 10 (Mus musculus) (UniProt Q61831). The experiment in a line: JNK3 AlphaScreen Assay (AID 530; active = well fitted curve in either direction with a large enough effect, not every such curve was filed as active;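 note: kinase came from lysate of stimulated human HepG2 cells; signal reports phosphorylation of biotinylated GST-cJun 1-79 at Ser73 with 10 µM ATP; % is set by controls: 0 for no effect and ±100 for the full control effect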). The method in brief:
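Activity was read by AlphaScreen after JNK3-containing HepG2 lysate (cytokine pre-activated) phosphorylated biotinylated GST-cJun with 10 uM ATP at room temperature. Phospho-Ser73 cJun antibody with Protein-A acceptor beads provided detection.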
In general terms: Alpha assays give light when donor and acceptor beads are brought close together.

Assay [9] has as its target Cytochrome P450 3A4 (Homo sapiens) (UniProt P08684). Kind of assay: qHTS Assay for Inhibitors and Substrates of Cytochrome P450 3A4 (AID 884). Note: nearly all actives have a fitted effect of over 50% in size. Note: potency is the fitted concentration of half-maximal effect. The method in brief: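 Luminescent readout of luciferin produced by CYP3A4 (20 nM) dealkylation of Luciferin-PPXE, 25 uM (its KM). NADPH-driven reaction ran 60 min at RT after 10 min compound preincubation; data scaled to 57 uM ketoconazole as 100% inhibition.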

The target is the same in assay [10]. Kind of assay: qHTS Assay for Activators of Cytochrome P450 3A4 (AID 885). Note: nearly all actives have a fitted effect of over 65% in size. Put shortly:
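Human CYP3A4 dealkylates Luciferin-PPXE to luciferin, which luciferase detection converts to light. Substrate was at its KM (25uM), buffer 200mM KPO4, reaction 60 min at RT.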
A general note: In qHTS, concentration-response curves come from the screen itself.

The nature of assay [11]: qHTS Assay for Lipid Storage Modulators (AID 1519; calls by dose curve). As to conditions: Drosophila S3 cells, BODIPY lipid droplet/cell ratio, laser cytometry, cells loaded with oleic acid; for activity change, negative = inhibition: at 57.5 µM (top of the series). Put shortly:
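Cells seeded at 5,000 per well were treated with compounds over a concentration series and loaded with oleic acid (400 uM, as added). Lipid droplet fluorescence (488 nm excitation, 500-530 nm channel) was read by laser-scanning cytometry and normalized to 20 uM Triacsin C.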

The target of assay [12] is Ubiquitin carboxyl-terminal hydrolase 1 (Homo sapiens) (UniProt O94782). The experiment in a line: Inhibitors of USP1/UAF1: Pilot qHTS (AID 504865).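 Note: rhodamine fluorescence freed from ubiquitin-rhodamine substrate followed over time; top concentration of the series differs between compounds; % is set by controls: 0 for no effect and ±100 for the full control effect; nearly all actives have a fitted effect of over 35% in size.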 Put shortly:
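1nM USP1/UAF1 + cpd, 15 min RT; start w/ Ub-Rho 150nM final; kinetic FL 480/540 nm, 6 reads q60 s. Buffer 50mM HEPES pH 7.8, 0.5mM EDTA, 1mM TCEP, 0.01% Tween-20, 0.1 mg/ml BSA.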

Assay [13] addresses Rap guanine nucleotide exchange factor 3 (Homo sapiens) (UniProt O95398). Kind of assay: Confirmatory qHTS for antagonist of cAMP-regulated guanine nucleotide exchange factor 3 (EPAC1) (AID 1645880).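 Note: plate controls were DMSO only for no effect and full effect of the ATA control for full effect; nearly all actives have a fitted effect of over 55% in size.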 Put shortly:
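Released BODIPY-GDP fluoresces less than Rap1-bound BODIPY-GDP; the signal is followed at 480/540 nm at 5-min intervals over 30 min, after 5 min at room temperature. Reactions contain 100 nM EPAC1, 250 nM RAP1B-BODIPY-GDP and 50 uM GDP; results are normalized to ATA and DMSO.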

For assay [14] the target is unchanged. Kind of assay: Confirmatory qHTS for agonist of cAMP-regulated guanine nucleotide exchange factor 3 (EPAC1) (AID 1645881).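 Note: EPAC1 catalysed release of BODIPY-GDP from Rap1B seen as fluorescence loss; 100% = effect of cAMP agonist control; nearly all actives have a fitted effect of over 75% in size.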
In assay [15] the target is Rap guanine nucleotide exchange factor 4 (Homo sapiens) (UniProt Q8WZA2). Kind of assay: Confirmatory qHTS for agonist of cAMP-regulated guanine nucleotide exchange factor 4 (EPAC2) (AID 1645884).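 Note: nucleotide exchange releases bodipy-GDP from Rap1 and this lowers its fluorescence; % is set by controls: 0 for no effect and ±100 for the full control effect; nearly all actives have a fitted effect of over 65% in size.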
The target is the same in assay [16]. Kind of assay: Confirmatory qHTS for antagonist of cAMP-regulated guanine nucleotide exchange factor 4 (EPAC2) (AID 1645885). Note: nearly all actives have a fitted effect of over 25% in size. Note: potency is the fitted concentration of half-maximal effect.
The nature of assay [17]: Confirmation and Secondary Assay for Modulators of Hemoglobin Beta Chain Splicing at IVS2 654 locus (AID 910).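 Note: HeLa cells stably carrying EGFP split by mutant beta-globin IVS2-654 intron; % of control where 0% means no effect.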 The method in brief: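 HeLa cells stably expressing EGFP interrupted by β-globin IVS2-654 intron, seeded overnight in Opti-MEM/2% FCS, then treated 2 days at 37 °C. Restored splicing read as total peak GFP intensity per well by laser scanning cytometry (488 nm excitation, 500–520 nm emission); 500 nM antisense PNA as control.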

Assay [18] in a line: Confirmation and Secondary Assay for Modulators of Hemoglobin Beta Chain Splicing at IVS2 705 locus (AID 930).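 Note: HeLa cells stably expressing the EGFP-705 splicing reporter; GFP fluorescence per well restored by corrected splicing of the IVS2-705 intron in EGFP; % of control where 0% means no effect.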 Put shortly:
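HeLa EGFP-705 reporter; 500 cells/well, o/n 37C 5% CO2; cpd 2 d; 488 ex/500-520 em laser scan; total peak GFP intensity/well. Ref: 500 nM […] antisense PNA.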

Assay [19] in a line: Primary qHTS for small molecule stabilizers of the endoplasmic reticulum resident proteome: Secreted ER Calcium Modulated Protein (SERCaMP) assay (AID 1508630). Note: % is set by controls: 0 for no effect and ±100 for the full control effect. The method in brief: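 The SH-SY5Y reporter protocol was run at 3 concentrations up to 38.3 uM (primary) or 11 concentrations (follow-up): 16 h compound, 100 nM thapsigargin for 4 h, then extracellular luciferase luminescence.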

Assay [20] concerns the target 3',5'-cyclic-AMP phosphodiesterase 4B (Homo sapiens) (UniProt Q07343). The experiment in a line: qHTS Assay for Inhibitors of PDE-IV (AID 607; active = well fitted activation curve with a large enough effect in the main read-out, with a control signal flat, not every such curve was filed as active; note: % of control where 0% means no effect). The method in brief:
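HEK293 ACTOne cells with CNG channel (1000/well), endogenous PDE4; membrane potential dye, compounds up to 22.9 uM final. Fluorescence Ex 535/Em 590; RO 20-1724 (100 uM final) as reference.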

Where [21] appears, read: measured here: cell count channel max response.
Where [22] appears, read: measured here: lipid channel max response.

Chain of Rap guanine nucleotide exchange factor 4 (Homo sapiens) (Q8WZA2 whole entry, looked up): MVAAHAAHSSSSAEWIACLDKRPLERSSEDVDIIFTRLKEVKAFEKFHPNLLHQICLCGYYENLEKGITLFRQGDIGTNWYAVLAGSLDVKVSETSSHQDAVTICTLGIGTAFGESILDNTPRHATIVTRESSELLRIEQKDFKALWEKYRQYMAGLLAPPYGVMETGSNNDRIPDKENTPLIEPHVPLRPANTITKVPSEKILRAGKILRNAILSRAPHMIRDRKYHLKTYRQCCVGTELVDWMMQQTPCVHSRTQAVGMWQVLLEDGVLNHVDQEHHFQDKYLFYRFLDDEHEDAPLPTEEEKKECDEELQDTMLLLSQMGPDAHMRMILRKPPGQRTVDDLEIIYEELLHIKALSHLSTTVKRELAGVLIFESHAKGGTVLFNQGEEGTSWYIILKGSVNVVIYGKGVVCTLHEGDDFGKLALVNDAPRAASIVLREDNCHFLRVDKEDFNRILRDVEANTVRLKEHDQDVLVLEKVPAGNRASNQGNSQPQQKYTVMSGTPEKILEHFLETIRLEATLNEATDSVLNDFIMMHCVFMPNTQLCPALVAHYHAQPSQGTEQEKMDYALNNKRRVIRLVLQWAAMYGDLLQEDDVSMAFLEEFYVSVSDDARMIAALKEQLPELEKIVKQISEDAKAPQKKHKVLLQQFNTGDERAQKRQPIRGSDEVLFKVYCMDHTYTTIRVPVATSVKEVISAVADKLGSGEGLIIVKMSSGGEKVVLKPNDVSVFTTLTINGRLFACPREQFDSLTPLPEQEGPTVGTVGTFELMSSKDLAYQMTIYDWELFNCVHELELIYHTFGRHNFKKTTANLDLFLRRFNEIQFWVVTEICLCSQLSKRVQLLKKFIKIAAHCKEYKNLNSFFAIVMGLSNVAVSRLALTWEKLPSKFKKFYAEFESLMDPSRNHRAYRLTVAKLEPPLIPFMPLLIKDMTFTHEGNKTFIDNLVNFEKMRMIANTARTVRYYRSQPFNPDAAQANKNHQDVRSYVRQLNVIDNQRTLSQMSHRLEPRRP
Chain of Cytochrome P450 3A4 (Homo sapiens) (P08684 whole entry, looked up): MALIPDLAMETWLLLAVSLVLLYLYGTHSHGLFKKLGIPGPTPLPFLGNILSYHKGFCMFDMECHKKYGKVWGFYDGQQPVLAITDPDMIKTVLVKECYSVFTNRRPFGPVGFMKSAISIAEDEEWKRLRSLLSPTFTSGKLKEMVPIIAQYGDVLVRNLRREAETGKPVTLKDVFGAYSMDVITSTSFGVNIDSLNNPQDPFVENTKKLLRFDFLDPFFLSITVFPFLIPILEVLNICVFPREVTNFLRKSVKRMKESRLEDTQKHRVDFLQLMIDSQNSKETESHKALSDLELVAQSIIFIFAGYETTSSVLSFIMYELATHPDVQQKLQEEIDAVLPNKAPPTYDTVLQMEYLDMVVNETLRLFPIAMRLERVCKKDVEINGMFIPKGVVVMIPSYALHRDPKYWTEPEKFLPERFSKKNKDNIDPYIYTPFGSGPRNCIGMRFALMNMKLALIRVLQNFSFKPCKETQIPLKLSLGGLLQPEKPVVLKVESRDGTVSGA
Chain of 3',5'-cyclic-AMP phosphodiesterase 4B (Homo sapiens) (Q07343 whole entry, looked up): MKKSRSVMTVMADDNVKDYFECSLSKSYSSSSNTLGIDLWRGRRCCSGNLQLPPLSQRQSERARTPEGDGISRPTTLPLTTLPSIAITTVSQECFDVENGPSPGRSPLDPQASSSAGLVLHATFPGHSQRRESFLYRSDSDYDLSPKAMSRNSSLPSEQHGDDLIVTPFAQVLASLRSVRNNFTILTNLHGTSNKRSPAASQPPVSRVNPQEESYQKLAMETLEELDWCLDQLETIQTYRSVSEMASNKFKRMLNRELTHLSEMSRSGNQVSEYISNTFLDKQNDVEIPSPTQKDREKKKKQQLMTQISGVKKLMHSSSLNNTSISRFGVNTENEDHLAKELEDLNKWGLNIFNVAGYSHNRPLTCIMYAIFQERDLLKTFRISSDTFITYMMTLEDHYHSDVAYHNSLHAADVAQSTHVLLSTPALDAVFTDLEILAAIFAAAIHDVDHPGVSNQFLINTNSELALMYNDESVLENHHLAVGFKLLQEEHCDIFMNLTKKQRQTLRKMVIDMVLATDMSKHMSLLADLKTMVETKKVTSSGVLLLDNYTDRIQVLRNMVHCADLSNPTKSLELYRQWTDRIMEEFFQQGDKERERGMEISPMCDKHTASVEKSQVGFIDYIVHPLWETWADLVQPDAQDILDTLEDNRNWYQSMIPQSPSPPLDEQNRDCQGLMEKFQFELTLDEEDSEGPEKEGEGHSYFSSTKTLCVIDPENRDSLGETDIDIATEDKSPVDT
Chain of Cytochrome P450 1A2 (Homo sapiens) (P05177 whole entry, looked up): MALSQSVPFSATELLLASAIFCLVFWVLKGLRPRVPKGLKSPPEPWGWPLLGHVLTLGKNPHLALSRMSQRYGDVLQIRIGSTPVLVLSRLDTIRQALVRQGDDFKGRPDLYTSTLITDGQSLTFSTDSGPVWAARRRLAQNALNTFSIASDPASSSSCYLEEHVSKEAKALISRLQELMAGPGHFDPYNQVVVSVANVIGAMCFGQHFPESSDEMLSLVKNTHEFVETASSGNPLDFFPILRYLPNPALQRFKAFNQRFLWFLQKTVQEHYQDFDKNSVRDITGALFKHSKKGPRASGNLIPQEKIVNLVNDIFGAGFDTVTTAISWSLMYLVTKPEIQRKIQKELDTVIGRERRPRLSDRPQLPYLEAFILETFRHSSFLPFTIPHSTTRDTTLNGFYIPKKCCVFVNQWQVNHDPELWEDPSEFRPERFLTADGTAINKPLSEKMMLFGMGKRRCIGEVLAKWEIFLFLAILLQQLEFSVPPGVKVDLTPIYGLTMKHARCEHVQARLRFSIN
Chain of Ubiquitin carboxyl-terminal hydrolase 1 (Homo sapiens) (O94782 whole entry, looked up): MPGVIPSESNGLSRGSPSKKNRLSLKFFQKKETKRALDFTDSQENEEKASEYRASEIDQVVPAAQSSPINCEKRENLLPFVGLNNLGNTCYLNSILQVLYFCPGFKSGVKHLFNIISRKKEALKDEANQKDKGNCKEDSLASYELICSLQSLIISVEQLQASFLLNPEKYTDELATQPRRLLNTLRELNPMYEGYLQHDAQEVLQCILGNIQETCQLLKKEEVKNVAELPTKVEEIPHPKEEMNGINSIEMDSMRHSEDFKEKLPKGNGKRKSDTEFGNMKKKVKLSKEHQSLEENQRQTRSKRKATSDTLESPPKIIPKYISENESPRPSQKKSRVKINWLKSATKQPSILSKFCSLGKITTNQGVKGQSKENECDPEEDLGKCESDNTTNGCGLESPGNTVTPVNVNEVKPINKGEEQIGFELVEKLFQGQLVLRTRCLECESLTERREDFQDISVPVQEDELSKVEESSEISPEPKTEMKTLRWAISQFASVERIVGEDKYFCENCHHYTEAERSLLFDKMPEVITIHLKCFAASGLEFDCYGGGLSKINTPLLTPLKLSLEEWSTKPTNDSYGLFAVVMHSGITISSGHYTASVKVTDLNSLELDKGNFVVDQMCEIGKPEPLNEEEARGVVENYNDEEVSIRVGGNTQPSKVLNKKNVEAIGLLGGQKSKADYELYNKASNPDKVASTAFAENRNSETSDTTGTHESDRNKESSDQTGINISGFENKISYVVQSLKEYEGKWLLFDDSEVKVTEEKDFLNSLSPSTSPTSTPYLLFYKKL
Chain of Rap guanine nucleotide exchange factor 3 (Homo sapiens) (O95398 whole entry, looked up): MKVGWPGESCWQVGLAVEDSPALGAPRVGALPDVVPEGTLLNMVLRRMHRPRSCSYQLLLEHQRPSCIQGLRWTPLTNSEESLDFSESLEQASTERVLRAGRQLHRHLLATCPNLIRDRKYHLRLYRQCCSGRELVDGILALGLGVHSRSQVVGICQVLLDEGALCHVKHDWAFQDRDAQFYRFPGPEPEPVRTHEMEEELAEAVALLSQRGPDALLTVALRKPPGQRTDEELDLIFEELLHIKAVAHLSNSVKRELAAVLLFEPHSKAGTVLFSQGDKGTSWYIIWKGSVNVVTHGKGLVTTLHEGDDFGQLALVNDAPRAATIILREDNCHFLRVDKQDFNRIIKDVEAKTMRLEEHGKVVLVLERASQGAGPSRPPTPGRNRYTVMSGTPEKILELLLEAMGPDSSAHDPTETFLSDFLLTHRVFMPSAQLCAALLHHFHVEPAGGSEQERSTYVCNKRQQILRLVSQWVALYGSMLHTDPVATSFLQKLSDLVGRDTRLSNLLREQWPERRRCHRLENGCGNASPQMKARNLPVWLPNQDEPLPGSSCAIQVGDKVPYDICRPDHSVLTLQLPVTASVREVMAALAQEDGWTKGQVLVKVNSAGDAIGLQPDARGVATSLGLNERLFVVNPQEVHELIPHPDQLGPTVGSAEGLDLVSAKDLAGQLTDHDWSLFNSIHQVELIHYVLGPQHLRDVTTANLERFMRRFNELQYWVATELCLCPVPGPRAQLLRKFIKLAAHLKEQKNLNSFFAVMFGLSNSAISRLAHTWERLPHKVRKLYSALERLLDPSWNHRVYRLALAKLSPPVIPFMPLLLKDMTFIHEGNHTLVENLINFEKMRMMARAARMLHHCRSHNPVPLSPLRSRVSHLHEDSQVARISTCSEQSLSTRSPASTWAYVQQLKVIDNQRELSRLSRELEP
Chain of Lysosomal acid glucosylceramidase (Homo sapiens) (P04062 whole entry, looked up): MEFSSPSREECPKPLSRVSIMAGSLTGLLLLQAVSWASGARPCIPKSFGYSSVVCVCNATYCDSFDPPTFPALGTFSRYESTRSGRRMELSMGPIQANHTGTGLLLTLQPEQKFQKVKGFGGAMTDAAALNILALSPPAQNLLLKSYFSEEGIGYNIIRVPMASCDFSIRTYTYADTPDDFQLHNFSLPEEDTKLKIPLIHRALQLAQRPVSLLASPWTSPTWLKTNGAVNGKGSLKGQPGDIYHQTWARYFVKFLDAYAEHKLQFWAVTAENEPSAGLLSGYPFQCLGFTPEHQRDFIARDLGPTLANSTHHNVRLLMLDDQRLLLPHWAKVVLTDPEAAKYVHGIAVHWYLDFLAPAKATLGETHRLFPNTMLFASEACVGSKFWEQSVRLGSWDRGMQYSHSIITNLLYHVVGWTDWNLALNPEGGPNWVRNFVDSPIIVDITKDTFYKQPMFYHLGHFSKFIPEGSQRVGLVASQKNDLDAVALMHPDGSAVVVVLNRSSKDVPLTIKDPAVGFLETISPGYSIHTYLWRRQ

Consider `Cc1ccccc1-c1ccc2ncnc(N(C)C)c2c1`, for which the Potency in assay [1] is > 11.4 µM (inactive); in [3], 0.631 µM (active); in assay [6], > 46 µM (inactive); in [7] it was > 46 µM (inactive); in [9], 3.16 µM (active). In addition, the activity change, negative = inhibition in assay [2] was 13.7% (inactive); in [4] it was 7.63% (inactive); in assay [11], 1.72% (inactive). In assay [5], the activity, negative = inhibition is -4.62% (inactive). In addition, the Potency result in assay [8], in [10], in assay [12], in assay [13], in assay [14] and in [15] was “inactive” each time. Also, in [16], the Potency result is “inactive”. Also, the max response in [11] (setting [21]) is -2.12%; in assay [11] (setting [22]), -3.73%.

Consider `CN(Cc1ccco1)c1ncnc2ccc(-c3ccc4c(c3)OCO4)cc12`, for which the Potency in assay [1] is > 11.4 µM (inactive); in assay [3] it was 0.501 µM (active); in assay [6], > 46 µM (inactive); in assay [7], > 46 µM (inactive); in assay [9], 2.51 µM (active); in [16], 13.9 µM (active) and inactive. The activity, negative = inhibition in [5] was -7.17% (inactive). The Potency result in assay [8], in [10], in [17], in assay [13], in assay [14] and in assay [15] was “inactive” each time. Besides, the molecule was called inactive in assay [18]. Further, in assay [11], the activity change, negative = inhibition was 2.26% (inactive). The max response in assay [11] (setting [21]) was -9.61%; in assay [11] (setting [22]), -5.56%.

In the case of `NCCC[C@H](N)CC(=O)N[C@H]1CNC(=O)[C@H]([C@H]2C[C@H](O)N=C(N)N2)NC(=O)C(=CNC(N)=O)NC(=O)[C@H](CO)NC(=O)[C@H](CO)NC1=O` (β3hOrn-[Dap]SS[ΔAla(3-NHCONH2)][X4]; lactam 1-C), the result in assay [19] was inactive.

Take `COc1ccc2[nH]cc(CCNc3nc(-c4ccc(C(=O)N(C)C)cc4)nc4ccccc34)c2c1`: the results for the Potency in [6], in assay [7] and in assay [9] were > 46 µM (inactive), > 46 µM (inactive) and 2.51 µM (active), respectively. The Potency result in assay [8], in assay [20], in assay [10] and in assay [12] was “inactive” throughout. Besides, the molecule was called inactive in assay [18] and in assay [19].

Regarding `CC(=O)NC(C(=O)O)C(C)(C)SN=O` (stereo not drawn), the activity change, negative = inhibition in assay [11] was 0.182% (inactive). The max response in assay [11] (setting [21]) was 6.33%; in assay [11] (setting [22]), 9%.

With `O=C(c1cnccn1)N1CCC2(CCCN(Cc3ccncc3)C2)CC1`, in assay [2], the activity change, negative = inhibition is -12.8% (inactive). In assay [5], the activity, negative = inhibition is 6.38% (inactive). The Potency in assay [7] is > 46 µM (inactive). Besides, the Potency entry in [8] and in [20] was “inactive” each time. In addition, in assay [19], the result was inactive.

Turning to `COC(=O)c1c(C)cc(OC(=O)c2c(C)cc(O)c(C=O)c2O)c(C)c1O`, the Potency result in assay [17] and in [12] was “inactive” in each case. In assay [18], the result was inactive. Further, in assay [11], the activity change, negative = inhibition is -6.06% (inactive). The max response in [11] (setting [21]) is -15.4%; in assay [11] (setting [22]), -19%.

For `CCCNC(=O)N1N=C(c2ccc(N)cc2)c2cc3c(cc2[C@H]1C)OCO3`, the Potency was 3.98 µM (active) in assay [3], > 46 µM (inactive) in assay [6], > 46 µM (inactive) in [7] and 1.26 µM (active) in [9]. In assay [10], the Potency result was “inactive”. The outcome in assay [19] was inactive.

As to `COc1cc2c(cc1OC)C(=O)Cc1ccc3c(c1CN(C)CC2)OCO3`, the Potency entry in assay [3], in assay [8], in [20] and in [9] was “inactive” each time. Further, the Potency in [6] and in [7] was > 46 µM (inactive) each time. Moreover, the result in [19] was inactive.
